Reference: PubChem BioAssay AID1259415 (National Center for Advancing Translational Sciences (NCATS), 2018)
The whole screen tested about 410,000 compounds, of which about 18,000 (4.4%) were called active. Not shown: some 7% with an inconclusive outcome. The full list was thinned out, with actives kept by preference. Unmarked numbers belong to inactive results. Cut-off read from the data, not from the text of the source: active = activity change below about -60%; inconclusive = no clear call, values can overlap the other calls; inactive = above about -39%.
% is set by controls: 0 for no effect and ±100 for the full control effect.

Experiment: qHTS Assay for inhibitors of the human cytomegalovirus (HCMV)
Settings: HFF cells, HCMV-luciferase reporter, 72 h; at 57.5 µM; stronger effect = lower value
How it was run: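 Steps: HFFs plated, 16 h 37C; compounds added; HCMV-luciferase added to MOI 1 PFU/cell; 72 h 37C; OneGlo reagent, 5 min room temperature; luminescence read, normalized to controls.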
Molecule `COc1ccc(NC(=O)c2cc(=O)[nH]c3ccccc23)cc1S(=O)(=O)N1CCOCC1` has an activity change, negative = inhibition of 9.13%. Molecule `CC(C)C(C)(C#N)NC(=O)CSc1nncn1-c1ccccc1` (stereo not drawn) has an activity change, negative = inhibition of -23%. With `COc1ccc(/C=C/C(=O)Nc2ccc(C)cc2)cc1S(=O)(=O)N1CCOCC1` the activity change, negative = inhibition was -73.1% (active). Molecule `Cc1ccc2nc(COc3ccc(NC(=O)COc4ccccc4F)cc3)cc(=O)n2c1` has an activity change, negative = inhibition of 20.4%. `COc1cccc(NC(=O)CN2C(=O)c3ccccc3Sc3ncccc32)c1` gave an activity change, negative = inhibition of 35.8%. `CC(=O)N1CCc2ccc(N)cc21` showed an activity change, negative = inhibition of -18%. `COc1ccc(Cc2nc3ccc(C(=O)NCc4ccc(OC)cc4OC)cc3o2)cc1` gave an activity change, negative = inhibition of -12.1%. In the case of `CCc1ccccc1NC(=O)CN(C)S(=O)(=O)c1ccc2c(c1)c(=O)n(C)c(=O)n2C`, the activity change, negative = inhibition was 14.6%. Molecule `O=C(NNS(=O)(=O)c1ccc(Cl)cc1)C1CCN(Cc2ccccc2)CC1` has an activity change, negative = inhibition of 14.7%. Work on `Cc1ccc(CC(=O)Nc2cccc(C#N)c2)cc1` yielded an activity change, negative = inhibition of 6.08%. Work on `CC(=O)Nc1ccc(NC(=O)C2CCCN(S(=O)(=O)c3ccc4c(c3)CCCC(=O)N4)C2)cc1` (stereo not drawn) yielded an activity change, negative = inhibition of 20.2%. Molecule `CC(=O)Nc1ccc(NC(=O)c2cc3sccc3n2Cc2ccc(F)cc2)cc1` has an activity change, negative = inhibition of -10%. `Brc1ccc(-c2n(-c3ccccn3)c3ccccc3[n+]2-c2ccccn2)cc1` showed an activity change, negative = inhibition of -11.9%. `CC(=O)N1CCC(N(C(=O)Nc2ccc(Cl)cc2)C(C)C)CC1` gave an activity change, negative = inhibition of -34.8%. For `Cc1ccc(OCC(=O)OCc2cc(=O)n3nc(C4CC4)sc3n2)cc1C`, the activity change, negative = inhibition was -1.4%. In the case of `O=C(CSc1ncnc2scc(-c3ccccc3)c12)NCc1ccc2c(c1)OCO2`, the activity change, negative = inhibition was -73.8% (active). In the case of `COc1ccc(C2Nc3ccccc3C(=O)N2c2ccc(Cl)cc2)cc1Cn1cc([N+](=O)[O-])cn1` (stereo not drawn), the activity change, negative = inhibition was 8.39%. For `Cc1noc(C)c1C(=O)NC(C)c1ccc2c(c1)OCO2` (stereo not drawn), the activity change, negative = inhibition was 59.8%. With `Cc1ccc(-c2noc(CNC(=O)c3ccoc3C)n2)cc1` the activity change, negative = inhibition was -11.6%. Work on `NC(=O)C1CCN(C(=O)c2cccc(NC(=O)c3nsc4ccccc34)c2)CC1` yielded an activity change, negative = inhibition of 40.7%. In the case of `CCCC(O)(CCC)C(=O)NN(C(=O)CCl)c1cccc(C)c1`, the activity change, negative = inhibition was -101% (active). Work on `Cc1ccc2[nH]c(=O)c(CC=C(Cl)Cl)c(C)c2c1` yielded an activity change, negative = inhibition of -11.6%. For `Cc1ccc(NC(=O)C2CCC(C(C)(C)C)CC2)cc1S(=O)(=O)N1CCOCC1` (stereo not drawn), the activity change, negative = inhibition was -25.3%. In the case of `Cc1ccc(Nc2c3c(nc4ccccc24)CCC3)cc1`, the activity change, negative = inhibition was -74.2% (active). Work on `CCOC(=O)c1sc(/N=C/C2=C(O)CC(C)(C)CC2=O)c(C(=O)OCC)c1C` yielded an activity change, negative = inhibition of -33.1%. In the case of `CCOc1ccc(CNC(=O)c2cccc(Nc3nc4ccccc4n4nnnc34)c2)cc1OC`, the activity change, negative = inhibition was -17.1%. For `O=C1C(=O)N(CC2COc3ccccc3O2)c2ccccc21` (stereo not drawn), the activity change, negative = inhibition was -62.4% (active). For `COc1ccc(C(=O)Oc2ccc(-c3nnco3)cc2)cc1S(=O)(=O)N1CCOCC1`, the activity change, negative = inhibition was -83.8% (active). `NN=C(NN=Cc1ccccc1)c1ccccc1` gave an activity change, negative = inhibition of 49.5%. `CNC(=O)CN1C(=O)c2cccnc2Sc2ccccc21` gave an activity change, negative = inhibition of 16.8%. With `Cc1cc(N2C(=O)C(=O)/C(=C(/O)c3ccccc3)C2c2cccc(Br)c2)no1` (stereo not drawn) the activity change, negative = inhibition was -20.6%. In the case of `Cc1cc(C)c(-c2csc(NC(=O)CCCc3nc4ccccc4c(=O)[nH]3)n2)c(C)c1`, the activity change, negative = inhibition was -72.6% (active). Work on `Cc1cc(NS(=O)(=O)c2ccc(NC(=O)c3ccccc3C)cc2)nc(C)n1` yielded an activity change, negative = inhibition of -5.8%. Molecule `Cc1c(Cl)c([N+](=O)[O-])nn1CCCC(=O)NC(C)c1ccccc1` (stereo not drawn) has an activity change, negative = inhibition of 46.9%. For `COC(=O)[C@]12CCCCC=C1N(Cc1cccc3ccccc13)C(=O)[C@H](CC(=O)N1CCOCC1)C2`, the activity change, negative = inhibition was 12.2%. Molecule `CCOc1ccc(CNC(=O)c2ccc(CS(=O)c3ccccc3)o2)cc1` (stereo not drawn) has an activity change, negative = inhibition of -3.55%. With `COCCn1c(C)cc(C(=O)CSc2nc3ccccc3c(=O)n2C(C)COC)c1C` (stereo not drawn) the activity change, negative = inhibition was -66% (active). For `CC(=O)Nc1cccc(-c2ccnc3c2CC(C)(C(=O)NCc2ccccc2)O3)c1` (stereo not drawn), the activity change, negative = inhibition was -79.4% (active). Work on `O=C(CSc1nc(=O)[nH]c2c1CCCC2)Nc1cc(C(F)(F)F)ccc1Cl` yielded an activity change, negative = inhibition of -20.6%. In the case of `Cc1cccc(NC(=O)N2CCN(C)c3ncccc32)c1C`, the activity change, negative = inhibition was 12%. With `Cc1ccc2[nH]c(=O)c(CN3CCCCC3)c(-c3ccccc3)c2c1` the activity change, negative = inhibition was 11.7%. With `COC(=O)c1ccc(NC(=O)c2ccccc2NS(=O)(=O)c2ccccc2)cc1` the activity change, negative = inhibition was -105% (active). In the case of `Clc1ccc2c(c1)C1=C(C(c3ccncc3)O2)C(c2ccc(Br)cc2)n2ncnc2N1` (stereo not drawn), the activity change, negative = inhibition was -78.3% (active). With `CC(C)(C)OC(=O)N[C@H](C(=O)OC(C)(C)C)c1ccc(Br)cc1` the activity change, negative = inhibition was -16.8%. Molecule `O=C1COCc2ccc(-c3cc4ccccc4o3)cc2N1CC1CC1` has an activity change, negative = inhibition of -2.65%. Work on `COC(=O)c1ccc(C(=O)NC2CC(C)(C)Cc3c2cnn3-c2ccc(F)cc2)nc1` (stereo not drawn) yielded an activity change, negative = inhibition of 29.8%. In the case of `COc1ccc2c(c1)C(C)=CC(C)(C)N2C(=O)CNCc1ccc2c(c1)OCO2`, the activity change, negative = inhibition was -9.9%. Molecule `CCc1nc2c(OCCOc3ccccc3)cccn2c1N(C)C(=O)c1ccccc1F` has an activity change, negative = inhibition of -30.7%. `C#CCCCc1nc2ccccc2c(=O)n1N` showed an activity change, negative = inhibition of 56.9%. With `CCOc1ccc(-c2cc3nc(C4CCN(C(=O)OC(C)(C)C)CC4)c(C(=O)Nc4cccc(CC)c4)cn3n2)cc1` the activity change, negative = inhibition was -18.2%. With `CC(=O)OC1=C(C(C)=O)N(Cc2ccccc2)S(=O)(=O)c2ccccc21` the activity change, negative = inhibition was 3.57%. For `C=CCSc1nsc(NC(=O)Nc2cccc(C(C)=O)c2)n1`, the activity change, negative = inhibition was -101% (active). With `COC(=O)Cn1cnc2scc(-c3ccc(C)c(C)c3)c2c1=O` the activity change, negative = inhibition was -22.1%. `CC(C)NC(=O)c1ccc(Sc2ccccc2)c([N+](=O)[O-])c1` gave an activity change, negative = inhibition of -15.4%. With `CCCCCC1CCC(c2nnc(SCC(C)=O)o2)CC1` (stereo not drawn) the activity change, negative = inhibition was -99.8% (active). With `O=C(NCCc1ccc(F)cc1)c1ccc(S(=O)(=O)N2CCCCC2)cc1` the activity change, negative = inhibition was -3.57%. With `COCCn1c(CN2CCC(Cc3ccccc3)CC2)nc2c1c(=O)n(C)c(=O)n2C` the activity change, negative = inhibition was -64.7% (active). In the case of `CCOc1ccc(C(C(=O)NC2CCCC2)N(C(=O)c2snc(C(N)=O)c2N)C2CCCC2)cc1` (stereo not drawn), the activity change, negative = inhibition was -24.5%. `O=C(Nc1cc(Cl)cc(Cl)c1)c1ccc2c(c1)N(Cc1cccc(Cl)c1)C(=O)c1ccccc1S2=O` (stereo not drawn) showed an activity change, negative = inhibition of 16.5%. `CC(=O)c1ccc(OCC(=O)N(C)C2CCS(=O)(=O)C2)cc1` (stereo not drawn) gave an activity change, negative = inhibition of -17%. Work on `CCc1ccc(CN(Cc2ccco2)C(=O)COc2ccc(Cl)c(C)c2)cc1` yielded an activity change, negative = inhibition of -9.02%. Work on `COc1cccc(C2C(C(=O)Nc3ccc(C)cc3C)=C(C)Nc3c(C(=O)Nc4ccccc4)cnn32)c1` (stereo not drawn) yielded an activity change, negative = inhibition of -31.3%. `Cc1ccc(Cn2nnc3c(=O)[nH]c(C4CCN(S(=O)(=O)/C=C/c5ccccc5)CC4)nc32)cc1` showed an activity change, negative = inhibition of 48.5%. For `C/C(=N\NC(=O)C1(C)CC1(Br)Br)c1ccc(C)cc1C` (stereo not drawn), the activity change, negative = inhibition was 2.84%. `Cc1cccc(Nc2nc(C)nc(N)c2S(=O)(=O)c2ccccc2)c1` showed an activity change, negative = inhibition of 0.44%. `CCc1cccc(NC(=O)COC(=O)C2CCN(c3ccc(C(F)(F)F)cn3)CC2)c1` showed an activity change, negative = inhibition of -14.3%. In the case of `O=C(CSc1nccn1C1CCCC1)Nc1cc(C(F)(F)F)ccc1Cl`, the activity change, negative = inhibition was -87.5% (active). In the case of `COc1ccc(Cn2c(=O)oc3ccccc32)cc1`, the activity change, negative = inhibition was 6.27%. Molecule `O=C(Nc1nnc(C2=COCCO2)o1)c1ccc([N+](=O)[O-])s1` has an activity change, negative = inhibition of -20.1%. `CCc1ccc(C(=O)C(C)OC(=O)CN2C(=O)NC3(CCCC3)C2=O)cc1` (stereo not drawn) showed an activity change, negative = inhibition of -31.9%. Molecule `COC(=O)c1cnc(Nc2cc(C)ccc2OC)c2ccccc12` has an activity change, negative = inhibition of -31.5%. Molecule `O=S(=O)(NCCc1ccc(F)cc1)c1cccc2cccnc12` has an activity change, negative = inhibition of -31.1%. `COc1ccnc(Oc2ccccc2)c1-c1ncn[nH]1` showed an activity change, negative = inhibition of -36.6%. In the case of `Cc1cccc(CC(=O)N2CC(=O)Nc3ccc(F)cc3C2c2ccccc2)c1` (stereo not drawn), the activity change, negative = inhibition was 12%. `Cn1ncc2c(Nc3cccc4ccccc34)ncnc21` gave an activity change, negative = inhibition of 87.3%. In the case of `COc1ccc(-c2c(C)c3ccc(O)c(CN4CCCC4)c3oc2=O)cc1OC`, the activity change, negative = inhibition was 8.47%. With `O=C1CC(c2ccc(F)cc2F)c2cc3c(cc2N1)OCO3` (stereo not drawn) the activity change, negative = inhibition was -1.6%. Molecule `Cc1nc(NC(CC(C)C)C(=O)O)c2nc(C)oc2n1` (stereo not drawn) has an activity change, negative = inhibition of -6.81%. In the case of `Cc1cccc(OCC(=O)NCCNC(=O)c2cccnc2)c1`, the activity change, negative = inhibition was -66.9% (active). In the case of `O=C(CSc1nc2ccccc2o1)N1CCN(c2ccccc2)CC1`, the activity change, negative = inhibition was -78.3% (active). For `Cc1nn(C(C)C(=O)NCCC2=CCCCC2)c(=O)c2nn(-c3ccccc3)c(C)c12` (stereo not drawn), the activity change, negative = inhibition was -28.7%. For `CCN(CCCNC(=O)c1ccc(Sc2ccc(C)cc2)c(NC(C)=O)c1)c1cccc(C)c1`, the activity change, negative = inhibition was -13.8%. With `O=C(CCC1CCCN(C(=O)c2ccc(F)c(F)c2)C1)N1CCN(c2ccccn2)CC1` (stereo not drawn) the activity change, negative = inhibition was -29.8%. Molecule `CC(C)(C)c1ccc(C(=O)NCC(c2ccco2)S(=O)(=O)c2ccc(F)cc2)cc1` (stereo not drawn) has an activity change, negative = inhibition of -16.6%. `CC12CCC3C(CCC4CC(=O)CCC43C)C1CC(=NO)C2=O` (stereo not drawn) showed an activity change, negative = inhibition of 16.3%. In the case of `Cc1ccc(NC(=O)c2oc3ccc(S(=O)(=O)N4CCCCC4)cc3c2C)cc1Cl`, the activity change, negative = inhibition was -4.09%. `CCOC(=O)c1ccc(NC(=O)c2nc(SCc3ccc(F)cc3)ncc2Cl)cc1` showed an activity change, negative = inhibition of 13.6%. In the case of `CCC(CC)c1nnc(NC(=O)C2=COCCO2)s1`, the activity change, negative = inhibition was -1.99%.
